The values that follow come from PubChem BioAssay (NCATS).

Results filed as inconclusive are left out. Active and inactive are the calls of the source. The call rests on the fitted dose curve; in most records, active means well fitted cell-killing curve with a large enough effect; inconclusive means small, poorly fitted or top-dose-only effect; inactive means flat fitted curve, though single readings scatter.

The experiment in a line: qHTS assay to identify small molecule inhibitors of chordoma cells - UCH-2 (AID 1259356). The note with it: UCH-2 chordoma viability, CellTiter-Glo ATP luminescence, 48 h; series mostly up to 46.1 µM.
For `CC(C(=O)O)c1ccc(-c2ccccc2)c(F)c1` (configuration not stated), the call was inactive.
Then `O=C1NCC2(CCN(CCc3ccccc3)CC2)O1`, with “inactive”; and `COC(=O)[C@@H]1[C@H]2C[C@H]3c4[nH]c5ccccc5c4CCN3C[C@@H]2CC[C@@H]1O`, with “inactive”; and `O=C(O)Cc1cccc2ccccc12`, with “inactive”.
For the compound `C[N+](C)(C)CCCCCC[N+](C)(C)C`, the compound was classed as inactive.
Then `CC(=O)O[C@]1(C(C)=O)CC[C@H]2[C@@H]3C=C(Cl)C4=CC(=O)[C@@H]5C[C@@H]5[C@]4(C)[C@H]3CC[C@@]21C`, with “inactive”.
In the case of `O=C1NC(=O)C(c2ccccc2)(c2ccccc2)N1`, the call was inactive.
For `Cc1cnc(C(=O)O)c[n+]1[O-]`, the call was inactive.
As for `Cc1cccc(C)c1OCC(C)N` (configuration not stated), the result was inactive.
With `CCN(CC)CCNC(=O)c1ccc(N)cc1`, the result was inactive.
Then `NCCS`, with “inactive”; and `CC1(C)O[C@H]2C[C@@H]3[C@H]4CCC5=CC(=O)C=C[C@]5(C)[C@@]4(F)[C@@H](O)C[C@]3(C)[C@]2(C(=O)CO)O1`, with “inactive”; and `CCOC(=O)O[C@]1(C(=O)OCCl)CC[C@@H]2[C@H]3CCC4=CC(=O)C=C[C@]4(C)[C@@H]3[C@@H](O)C[C@@]21C`, with “inactive”.
Then `COc1ccccc1N1CCN(CCCNc2cc(=O)n(C)c(=O)n2C)CC1`, with “inactive”; and `CN(C)CCC(c1ccccc1)c1ccccn1` (configuration not stated), with “inactive”; and `CC/C(=C(\c1ccccc1)c1ccc(OCCN(C)C)cc1)c1ccccc1`, with “inactive”.
On to `COCCCCC(=NOCCN)c1ccc(C(F)(F)F)cc1`, for which the call was inactive.
Then `CC(=O)CCCCn1c(=O)c2c(ncn2C)n(C)c1=O`, with “inactive”; and `OC[C@@H](O)[C@H](O)[C@H](O)[C@@H](O)CO`, with “inactive”.
Then `O=c1[nH]cnc2c1ncn2[C@H]1CC[C@@H](CO)O1`, with “inactive”; and `CCCCC1C(=O)N(c2ccccc2)N(c2ccccc2)C1=O`, with “inactive”; and `O=C(NCCN1CCOCC1)c1ccc(Cl)cc1`, with “inactive”.
Then `CC(C)(C)c1ccc(C(O)CCCN2CCC(C(O)(c3ccccc3)c3ccccc3)CC2)cc1` (configuration not stated), with “inactive”.
In the case of `CCN1CCC[C@H]1CNC(=O)c1cc(S(N)(=O)=O)ccc1OC`, the compound was called inactive.
Then `Clc1ccc(Cn2c(CN3CCCC3)nc3ccccc32)cc1`, with “inactive”.
Turning to `O=C(O)c1cc(-c2ccccc2)nc2ccccc12`, the call was inactive.
Then `NC(N)=Nc1nc(CSCC/C(N)=N/S(N)(=O)=O)cs1`, with “inactive”.
As for `CC(C)NCC(O)COc1cccc2[nH]ccc12` (configuration not stated), the compound was called inactive.
Then `CC1=C(/C=C/C(C)=C/C=C/C(C)=C/C(=O)Nc2ccc(O)cc2)C(C)(C)CCC1`, with “inactive”; and `C[C@@H](O)[C@H]1C(=O)N2C(C(=O)O)=C(S[C@@H]3CN[C@H](C(=O)N(C)C)C3)[C@H](C)[C@H]12`, with “inactive”.
As to `CC(=O)N[C@@H](CS)C(=O)O`, the compound was classed as inactive.
Take `CC[C@]1(O)C[C@@H]2CN(CCc3c([nH]c4ccccc34)[C@@](C(=O)OC)(c3cc4c(cc3OC)N(C)[C@H]3[C@@](O)(C(=O)OC)[C@H](OC(C)=O)[C@]5(CC)C=CCN6CC[C@]43[C@@H]65)C2)C1`: the compound was called inactive.
Then `CC(=O)c1ccc(S(=O)(=O)NC(=O)NC2CCCCC2)cc1`, with “inactive”; and `CCN(CC)C(=O)c1ccc(O)c(OC)c1`, with “inactive”; and `O=C(O)CCc1nc(-c2ccccc2)c(-c2ccccc2)o1`, with “inactive”.
For the compound `CCCNC(=O)NS(=O)(=O)c1ccc(Cl)cc1`, the call was inactive.
With `CCN(CC)CCOC(=O)c1ccc(N)cc1`, the compound was called inactive.
